Results published in PubChem BioAssay AID651939 (The Scripps Research Institute Molecular Screening Center, 2012).
This is one part of the list. Unmarked numbers belong to inactive results. Calls of active or inactive are those of the source. Cut-off read from the data, not from the text of the source: active = IC50 below about 9 µM; inactive = the rest.

Assay: binders of control antibody PG126, dose response, counter-screen for PG9 antibody binder project, biochemical, TR-FRET, distinct HIV envelope site (AID 651939)
Conditions: TR-FRET binding to antibody PG126, counterscreen
For `O=C(Oc1ccccc1)Oc1ccc2c(c1)oc(=O)c1ccccc12`, the IC50 was 4.13 µM (active).
With `Cc1cccc(Nc2nc3c(S(=O)(=O)c4ccccc4)nnn3c3ccccc23)c1C` the IC50 was 3.75 µM (active).
With `O=C(Nc1nnc(-c2ccccc2F)s1)c1ccccc1F` the IC50 was 17.9 µM.
In the case of `COc1ccc(-c2c(C)nn3c(N4CCC(C(=O)N5CCCCC5)CC4)cc(C)nc23)cc1OC`, the IC50 is reported as > 67 µM.
Work on `CC1(C)Cc2ccccc2-c2[nH]c(=S)[nH]c(=O)c21` yielded an IC50 of 66.1 µM.
Compound `S=c1[nH]c2ccccc2c2ccccc12` has an IC50 of 60.4 µM.
With `COC(=O)C1=C(C)N(Cc2ccccc2C(F)(F)F)C(=NCc2ccc(OC)cc2)NC1c1cccc(C(F)(F)F)c1` (configuration not stated) the IC50 was > 67 µM.
